Screening results from PubChem.
Giardia killer: Giardia lamblia killing; Giardia lamblia trophozoite viability; activity change, % at 7.66 µM, hits read low; actives 0.15% (n = 340,000); in the data active = activity change below about -80%; inconclusive = between about -30% and that limit;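 also: parasites exposed to compound for two days anaerobically before the ATP read; % is scaled to controls: 0 for no effect and ±100 for the full control effect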
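Compounds were tested on trophozoites seeded at 100 cells/well and held 48 hrs at 37 deg C anaerobically. An ATP-based luminescent kit measured the remaining live cells.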
MCF10A rereplic: DNA re-replication induction in MCF 10a cells | MCF 10A DNA re-replication, Hoechst nuclear intensity, 48 h | Potency, µM (doses to about 46.1 µM), for inactives: at the highest dose activity, positive = re-replication, most hits filed as activators | actives 2.9% (n = 350,000) | AID 624296; also: potency is read from the fitted curve at half-maximal effect; % of control where 0% means no effect; nearly all actives have a fitted effect of over 50% in size
VP16 counter: inhibits Gal4-VP16 luciferase reporter, ROR gamma counter-screen; Drosophila S2 Gal4-VP16 UAS-luciferase, luminescence, 20 h; Potency, µM (titrated, usually from 53.6 µM), for the others: at the highest dose activity, negative = inhibition, actives largely listed as inhibitors; actives 3.5% (n = 310,000);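 also: Gal4-VP16 expression switched on by copper sulfate through the metallothionein promoter; potency is read from the fitted curve at half-maximal effect; % is scaled to controls: 0 for no effect and ±100 for the full control effect; nearly all actives have a fitted effect of over 50% in size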
Chronic BCR inh: blocks chronic active B-cell receptor signaling. Potency, µM (doses to about 46.1 µM), for the others: top-dose activity change, negative = inhibition, actives largely listed as inhibitors. ABC-DLBCL IkBa-CBG/CBR reporter, luminescence ratio, 4 h. actives 0.05% (n = 340,000); active = well fitted inhibition curve with a large enough effect in the signal ratio, with a control signal flat, not every such curve was filed as active; inconclusive = small, poorly fitted or top-dose-only effect, or effect the other way, or a change in a side signal; the % refers to the signal ratio;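 also: potency is read from the fitted curve at half-maximal effect; plate controls were basal doxycycline-induced cells for no effect and cells given 10 µM MG132 for full effect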
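Compounds up to 46 uM were incubated four hours with TMD8 cells whose green CBG68 luciferase is fused to IkappaBalpha; red CBR luminescence normalised the signal, and concentration-effect curves were fitted to fusion, red and ratio data.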
SW480 rerep: induces DNA re-replication in SW480 colon adenocarcinoma cells; SW480 DNA re-replication, Hoechst DNA content imaging, 48 h; Potency, µM (top dose mostly 46.1 µM), for the others: top-dose re-replication activation, most hits filed as activators; actives 1.8% (n = 340,000); AID 624297; also: potency is read from the fitted curve at half-maximal effect; % of control where 0% means no effect; nearly all actives have a fitted effect of over 55% in size
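Cells (250 per well) received 23 nL compound or DMSO by pin tool and were kept 48 hr at 37 C, 5% CO2. Nuclei were then stained with Hoechst for 40 min and scanned for DNA content.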
RORg inh: ROR gamma (mouse) transcription inhibition; Potency, µM (highest dose often 53.6 µM), without a hit: at the highest dose activity change, negative = inhibition, usual class: inhibitors; P51450; actives 5.4% (n = 310,000); Drosophila S2 Gal4-RORgamma UAS-luciferase reporter, 20 h; also: potency is read from the fitted curve at half-maximal effect; % is scaled to controls: 0 for no effect and ±100 for the full control effect; nearly all actives have a fitted effect of over 60% in size
Target sequence (P51450 whole entry, looked up, the tested form may be a part): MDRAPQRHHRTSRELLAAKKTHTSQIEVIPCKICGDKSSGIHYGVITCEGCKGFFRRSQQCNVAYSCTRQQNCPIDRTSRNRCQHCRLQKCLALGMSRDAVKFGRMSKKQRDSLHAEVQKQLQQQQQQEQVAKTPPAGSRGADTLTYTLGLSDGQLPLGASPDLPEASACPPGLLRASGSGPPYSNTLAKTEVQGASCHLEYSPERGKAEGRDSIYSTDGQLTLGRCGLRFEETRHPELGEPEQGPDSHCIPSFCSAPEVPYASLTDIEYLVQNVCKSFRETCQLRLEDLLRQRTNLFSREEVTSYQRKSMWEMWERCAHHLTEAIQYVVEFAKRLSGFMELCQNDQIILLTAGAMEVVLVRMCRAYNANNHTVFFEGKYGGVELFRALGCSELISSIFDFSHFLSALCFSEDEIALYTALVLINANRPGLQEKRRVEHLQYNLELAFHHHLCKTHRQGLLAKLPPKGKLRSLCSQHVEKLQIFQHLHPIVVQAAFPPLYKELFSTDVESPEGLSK
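A Gal4/UAS one-hybrid system in insect cells: metallothionein-promoter Gal4–ROR gamma fusion plus Photinus luciferase reporter. Copper sulfate 700 uM final, 20 hr ambient incubation, luminescent detection after 10 min with reagent.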
The depositor's hits bear a star; ? = inconclusive; . = not tested or not shown; [ ] = remark or other dose. Compounds with a hit are over-represented: about 8.3% of the library has one in this group of screens. Unless noted, calls follow the shape of the dose curve; as a rule, active = well fitted curve in the direction sought with a large enough effect; inconclusive = small, poorly fitted or top-dose-only effect, or another doubt; inactive = no such curve, though single readings can be large; an effect the other way counts as inactive or inconclusive.

SMILES	Giardia killer	MCF10A rereplic	VP16 counter	Chronic BCR inh	SW480 rerep	RORg inh
O=C1C=CC(=O)N1c1ccc(OC(F)F)cc1	-2	?	4.5µM*	?	23µM*	6.3µM*
COc1ccc(-n2c(C)cc(C3=NNC(=NC4CC4)SC3)c2C)cc1	5	9.2µM*	?	1%	?	-20%
COc1ccccc1/C=N/NC(=O)c1c(-c2ccccc2)noc1C	3	-2%	3%	-8%	-15%	0%
COc1ccc(CNC(=O)Nc2cccc(C)c2)cc1	-13	-2%	?	-3%	5%	6%
Oc1ccc(COC2CCCC2)c2cccnc12	.	.	.	7.3µM*	.	.
c1ccc2sc(SCSc3nc4ccccc4s3)nc2c1	4	-2%	11%	1%	-16%	-18%
COC(=O)CSc1nc(SCc2ccc(C)cc2)nc2c1CCCC2	-1	6%	-3%[0.365 µM]	-2%	-6%	6%
CCN1C(=O)/C(=C/c2ccc(N3CCCC3)cc2)NC1=S	4	?	-86%	?	10%	0.79µM*
CCc1cc2c(=O)n(CCC(C)C)c(=S)[nH]c2s1	7	21%	1.4µM*	-1%	0%	0.2µM*
O=C1NC2(CCCCCC2)N=C1c1ccc(F)cc1	7	10%	-9%	14%	-1%	34%
CC(=O)N(C)c1ccc(N=Nc2c(C)[nH]n(C(N)=S)c2=O)cc1	-4	0%	3.2µM*	3%	-1%	0.35µM*
COc1cccc(/C=C/C(=O)c2ccc3c(c2)OCCO3)c1OC	?	?	?	?	?	11µM*
COc1ccc(NC(=S)NN2C(C)CCCC2C)cc1 (centres undefined)	-18	0%	7.1µM*	?	-7%	7.9µM*
CC(=O)C1=C(O)C(=O)N(c2ccc(Br)cn2)C1c1ccc(F)cc1 (centres undefined)	9	9%	?	?	7.3µM*	21%
CS(=O)(=O)N1CCC2(CC1)CN(C(=O)Nc1ccccc1)C2	.	.	0%	.	.	2%
O=C(NN=Cc1ccc2c(c1)OCO2)c1ccccc1	5	28%	.	.	48%	.
O=C(c1ccc([N+](=O)[O-])cc1)N1CCN(c2ccc(Nc3ccccc3)nn2)CC1	.	.	.	13%	.	.
CCc1ccc(S(=O)(=O)/N=C2\C=CC(=O)c3ccccc32)cc1	.	.	?	-1%	.	?
CCOc1ccc(C(=O)NC(C(=O)NCc2ccccc2OC)C(C)C)cc1 (centres undefined)	2	-2%	9%	1%	-2%	-17%
Cc1cc(C)nc(N=Nc2c(O)n(Cc3ccc(Cl)cc3)c3ccccc23)n1	-5	0%	3.5µM*	-26%	?	5.6µM*
COc1ccc(N2CCN(Cc3nnnn3C3CCCCC3)CC2)cc1	9	0%	5%	-1%	-11%	-29%
N#C/C(=C\c1ccc(Sc2ccc(Cl)cc2)o1)c1nc2ccccc2[nH]1	3	15µM*	?	13%	?	?
